Screening data (PubChem)
KLF5 inhibitor = KLF5 expression inhibitors, primary screen, DLD-1 cells, luminescence; DLD-1 KLF5 promoter-luciferase reporter; hit rate 0.23% among 290,000; inhibition, % at 5 µM;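 active means inhibition above a per-plate limit of that plate's mean compound inhibition plus 3 SD, cut at about 60% in these data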;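 further: 0% = DMSO wells and 100% = LY294002 at 200 µM; higher means less KLF5 promoter-driven luciferase light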
SKKanGAS inh = S. pyogenes SKKanGAS growth inhibitors in kanamycin, primary screen, streptokinase expression inhibitor project, SKKanGAS strain, BacTiter-Glo luminescence; 6 h; inhibition, % at 7.5 µM; AID 1662, 2009; hit rate 1.3% among 300,000;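 active means mean replicate score, as percent of positive control median, at least 50; inconclusive means mean below 50 but one replicate at or above 50; inactive means mean and every replicate below 50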;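 further: strain carries kanamycin resistance gene driven by streptokinase promoter and grows in 40 µg/ml kanamycin; loss of luminescence reflects streptokinase promoter inhibition or plain growth inhibition; 0% = median of DMSO wells and 100% = positive control at its reference dose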
aSyn 5UTR inh = MLPCN primary screen, SNCA 5' untranslated region; alpha-synuclein 5'UTR reporter, inhibitor activity; inhibition, % (tested at 7.5 µM); hit rate 0.82% among 300,000; AID 1813, 2009; in the data active means inhibition above about 60%; inconclusive means no clear call, values can overlap the other calls;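 further: H4 neuroglioblastoma cells stably carrying SNCA 5'UTR luciferase fusion; 0% = DMSO wells and 100% = positive control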
CSC inhib = cancer stem cell viability inhibitors, primary screen, luminescence | cancer stem cell-like cells viability | inhibition, % at 7.5 µM | hit rate 1.1% among 300,000 | AID 2717, 2010; in the data active means inhibition above about 75%; inconclusive means no clear call, values can overlap the other calls; tested in HMLE shEcad cells
IEC-6 cytotox = cytotoxicity in IEC-6 intestinal epithelial cells, primary screen, cytotoxicity control for KLF5 inhibitor project, cell-based, luminescence. IEC-6 cytotoxicity, luminescence viability. AID 1825, 2009. inhibition, % at 5 µM. hit rate 0.78% among 290,000; in the data active means inhibition above about 22%;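 further: 0% = plate median of test compound wells and 100% = cytotoxic reference compound wells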
Active calls of the source: *; u = inconclusive; x = no result given. Only some compounds are listed: those with a hit (about 3% of all), similar ones and a draw of the others.

SMILES | KLF5 inhibitor | SKKanGAS inh | aSyn 5UTR inh | CSC inhib | IEC-6 cytotox
CCOC(=O)N1CCN(C(=O)COC(=O)C2CCN(S(=O)(=O)c3c(Cl)cccc3Cl)CC2)CC1 | x | 3 | -4 | -11 | x
O=C(NCC1CCCCC1)c1cc2ccccc2cc1O | -130 | 18 | -109 | 83* | -5
c1ccc(-c2nc(N3CCCCCC3)c3ccccc3n2)nc1 | -21 | 109* | 26 | -4 | 18
Cc1cc(C)nc(NC(=O)/C=C/c2cccs2)c1 | -27 | -14 | -155 | 86* | 6
O=C(COC(=O)CC1CCCC1)Nc1ccccc1[N+](=O)[O-] | x | x | x | -8 | x
CN(C)c1ccc(/C=C(\C#N)C(=O)c2ccccc2)cc1 | 1 | -3 | 6 | 1 | 6
O=C(Nc1ccccc1F)N1CCc2ccccc2C1 | -152 | 15 | -42 | -1 | -3
CCCS(=O)(=O)c1c(S(=O)(=O)CCC)c2c(C)cccn2c1C(N)=O | -24 | -3 | 2 | -13 | -4
C[C@@H]1CN([C@H](C)CO)C(=O)c2cc(NC(=O)Nc3ccc(C(F)(F)F)cc3)ccc2O[C@H]1CN(C)S(=O)(=O)c1ccc(Cl)cc1 | x | x | x | 78* | x
Cc1cccc2c1-c1sc(C(=O)Nc3ccccc3N3CCN(C)CC3)cc1CO2 | -3 | 10 | -40 | 102* | 1
CS(=O)(=O)N(CC(=O)Nc1cccc(F)c1)c1cccc([N+](=O)[O-])c1 | -16 | 12 | -10 | -11 | 1
COc1cccc(Cn2nnc(C(=O)Nc3cc(Cl)ccc3OC)c2N)c1 | 5 | -13 | 46 | 79* | -2
CC(C)c1c(C(=O)N/N=C/c2cccc(OCc3ccccc3)c2)nnn1-c1nonc1N | -8 | 81* | 4 | -5 | 4
CCC(=O)Nc1ccc(NC(=O)CSc2nnnn2Cc2ccccc2)cc1C | -22 | 7 | 8 | x | 3
Cn1c(SCC(=O)Nc2cccnc2)nnc1-c1ccccc1F | -26 | 7 | 7 | x | -4
Cc1ccc(/C=C/C2=Cc3c(sc(NC(=O)CSc4n[nH]c(N)n4)c3C#N)C(C)(C)C2)o1 | 11 | 55* | -9 | -3 | -7
O=C(N/N=C/c1ccc(O)cc1)c1cc(C23CC4CC(CC(C4)C2)C3)[nH]n1 | -8 | -7 | 0 | 80* | 3
NC(=O)CC(NC(=O)Cc1ccc(Cl)cc1)c1ccc(NC2CC3CCC2C3)c([N+](=O)[O-])c1 (centres undefined) | -19 | 17 | 6 | 19 | 0
COc1ccc(CCN2C(=S)N(C)C(=O)C2CC(=O)Nc2ccc(OC)cc2)cc1 (centres undefined) | 13 | -7 | 18 | 97* | -3
CC(C)(C)c1ccccc1OCCCCCn1ccnc1 | 2 | 63* | 12 | 15 | 4
Cc1[nH]c2ccccc2c1/C=N/Nc1ccccc1[N+](=O)[O-] | -4 | 16 | -33 | 77* | 4
COC(=O)[C@H](Cc1ccccc1)NC(=O)Cn1ccc(NC(=O)OCc2ccccc2)nc1=O | x | x | x | -10 | x
CCOc1ncccc1C(=O)N(CC)CC(=O)NCc1ccc(Cl)cc1 | -30 | -2 | -7 | 0 | -3
CC(C)c1[nH]nc2c1C(c1ccco1)C(C#N)=C(N)O2 (centres undefined) | -38 | -7 | -133 | -1 | -1
O=C(CCn1cnc(-c2ccccc2)c1-c1ccccc1)N/N=C/c1ccccc1O | 20 | 76* | 25 | 67 | 8
SMILES | KLF5 inhibitor | SKKanGAS inh | aSyn 5UTR inh | CSC inhib | IEC-6 cytotox
CC[C@@]1(O)C(=O)OCc2c1cc1n(c2=O)Cc2cc3c(N)cccc3nc2-1 | x | 12 | 103* | 56 | x
COc1ccc(C(=O)Nc2ccc3[nH]ccc3c2)cc1 | x | 14 | 66* | 32 | x
CCOC(=O)c1ccc(NC(=O)c2nc(SC)ncc2Cl)cc1 | -18 | 7 | -5 | -3 | -5
CCCS(=O)(=O)N1CCc2cc(OC)c(OC)cc2C1 | -3 | 0 | 8 | x | 1
C/C(=N\NC(N)=S)c1ccc(-n2ccnc2)cc1 | 3 | 5 | 27 | -6 | 4
CCOc1ccc(C(=O)CCC(=O)N2CCN(S(=O)(=O)c3cccc(F)c3)CC2)cc1 | x | x | x | -16 | x
COCC(C)NC(=O)COCc1cc(-c2ccc3c(c2)OCO3)on1 (centres undefined) | -28 | -11 | 1 | -29 | -2
COc1ccc(-c2nn3c(C4CCCCC4)nnc3s2)cc1OC | 10 | -4 | 52 | x | 1
O=C(c1cc(-c2ccccc2)n[nH]1)N1CCc2c([nH]c3ccccc23)C1c1ccccn1 (centres undefined) | -19 | 75* | -26 | -3 | 7
Cc1[nH]c2ccccc2c1/C=N/NS(=O)(=O)c1ccccc1 | 14 | -10 | -12 | -8 | 5
O=C(/C=C/c1cccs1)Nc1ccc(Br)cn1 | 23 | -25 | -50 | 57 | 81*
CCN(Cc1cc2ccccc2[nH]c1=O)C(=O)c1cccc([N+](=O)[O-])c1 | -4 | -6 | 20 | -14 | 0
Cc1ccc(SC[C@H](C)CN2CC[C@H](C(C)(C)C)CCC2=O)cc1 | -8 | 15 | -9 | 76* | -1
Cc1cccc(N(C)S(=O)(=O)c2c[nH]c3ccc([N+](=O)[O-])cc23)c1 | -16 | 6 | 8 | x | 0
COc1ccc(C(OCC(O)CNCCc2ccc(S(N)(=O)=O)cc2)c2ccc(OC)cc2)cc1 (centres undefined) | -1 | 12 | -2 | 2 | 0
O=[N+]([O-])c1cc(CN2CCN(c3cccc(C(F)(F)F)c3)CC2)c2cccnc2c1O | 14 | 95* | 71* | 5 | -2
CCc1ccc(NC(=O)N2CCN(C(=O)C3CCCO3)CC2)cc1 (centres undefined) | 0 | -4 | 12 | 8 | 3
Cc1sc(NC(=O)C2C3C=CC(C3)C2C(=O)O)c(C(N)=O)c1-c1ccc(C(C)C)cc1 (centres undefined) | 5 | 53* | 22 | -3 | -7
O=[N+]([O-])/C=C/c1cn(Cc2ccc(Cl)cc2)c2ccccc12 | 1 | -10 | 65* | 99* | 2
O=C(Nc1nnc(-c2ccc(Br)cc2)o1)c1ccco1 | x | 94* | -37 | 23 | x
Cc1cccc(NC(=S)N=Nc2c(O)[nH]c3ccccc23)c1 | -12 | 97* | 53 | 7 | 38*
O=C(Nc1nc2c(F)cc(F)cc2s1)c1ccccn1 | -109 | 72* | 73* | 42 | 13
CCn1c(C)c(C)c2cc(C(=O)NC3CCCCCC3)ccc21 | -23 | 7 | -87 | 8 | 8
CCCCNc1c(-c2ccc(Sc3ccc(OC)cc3)cc2)nc2cc(C)ccn12 | x | x | x | 61 | x
O=C(Nc1scc(-c2ccc(Br)cc2)c1C(=O)O)c1ccccc1F | x | 78* | -37 | 24 | x
CCN(c1ccc(C)cc1)S(=O)(=O)c1nnc(NC(=O)c2ccco2)s1 | -5 | 22 | -23 | 1 | 3
